Reference: PubChem BioAssay (EPA / NIEHS)
Active and inactive are the calls of the source. Rule for the calls: active = hit-call score of the fitted dose curve at least 0.9, where 1 is the maximum; inactive = score below 0.9.

What was measured:
[1] = read-out: Interleukin-8 (IL8), CXCL8 (gene 3576); assay: BSK_CASM3C_IL8: BioMAP Diversity Plus: CASM3C Assay for Interleukin-8 (IL8) Biomarker Activity (AID 2283042); settings: primary human coronary artery smooth muscle cells; actives raise or lower the signal;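 note: IL-8 protein level quantified by ELISA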
[2] = read-out: Human Leukocyte Antigen - DR isotype (HLADR), HLA-DRA (gene 3122); assay: BSK_CASM3C_HLADR: BioMAP Diversity Plus: CASM3C Assay for Human Leukocyte Antigen - DR isotype (HLADR) Biomarker Activity (AID 2283043); settings: primary human coronary artery smooth muscle cells; actives raise or lower the signal;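 note: cell-surface HLA-DR protein level quantified by ELISA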
[3] = read-out: Macrophage colony-stimulating factor (MCSF), CSF1 (gene 1435); assay: BSK_CASM3C_MCSF: BioMAP Diversity Plus: CASM3C Assay for Macrophage colony-stimulating factor (MCSF) Biomarker Activity (AID 2283044); settings: primary human coronary artery smooth muscle cells; actives raise or lower the signal;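 note: M-CSF protein amount quantified by ELISA after 24 h exposure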
[4] = read-out: Low-density lipoprotein receptor (LDLR), LDLR (gene 3949); assay: BSK_CASM3C_LDLR: BioMAP Diversity Plus: CASM3C Assay for Low-density lipoprotein receptor (LDLR) Biomarker Activity (AID 2283045); settings: primary human coronary artery smooth muscle cells; actives raise or lower the signal;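 note: LDLR protein level on the cell surface quantified by ELISA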
[5] = read-out: Monocyte Chemoattractant Protein-1 (MCP1), CCL2 (gene 6347); assay: BSK_CASM3C_MCP1: BioMAP Diversity Plus: CASM3C Assay for Monocyte Chemoattractant Protein-1 (MCP1) Biomarker Activity (AID 2283046); settings: primary human coronary artery smooth muscle cells; actives raise or lower the signal;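 note: MCP-1 level quantified by ELISA 24 h after dosing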
[6] = BSK_CASM3C_Proliferation: Cell Proliferation Assessment in the BioMAP Diversity Plus: CASM3C Assay (AID 2283047); settings: primary human coronary artery smooth muscle cells;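 note: sulforhodamine B total protein stain as relative cell number at 560 nm; sub-confluent cells exposed 48 h before staining; fitted both ways against DMSO so gain or loss of cell number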
[7] = read-out: Monokine induced gamma interferon (MIG), CXCL9 (gene 4283); assay: BSK_CASM3C_MIG: BioMAP Diversity Plus: CASM3C Assay for Monokine induced gamma interferon (MIG) Biomarker Activity (AID 2283048); settings: primary human coronary artery smooth muscle cells; actives raise or lower the signal;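 note: MIG protein level measured by ELISA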
[8] = read-out: serum amyloid A (SAA), SAA1 (gene 6288); assay: BSK_CASM3C_SAA: BioMAP Diversity Plus: CASM3C Assay for serum amyloid A (SAA) Biomarker Activity (AID 2283049); settings: primary human coronary artery smooth muscle cells; actives raise or lower the signal;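 note: SAA protein level quantified by ELISA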
[9] = BSK_CASM3C_SRB: Viability Assessment in the BioMAP Diversity Plus: CASM3C Assay (AID 2283050); settings: primary human coronary artery smooth muscle cells;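 note: cells exposed to compound for 24 h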
[10] = read-out: Thrombomodulin, THBD (gene 7056); assay: BSK_CASM3C_Thrombomodulin: BioMAP Diversity Plus: CASM3C Assay for Thrombomodulin Biomarker Activity (AID 2283051); settings: primary human coronary artery smooth muscle cells; actives raise or lower the signal;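 note: thrombomodulin protein level measured by ELISA 24 h after dosing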
[11] = read-out: Tissue Factor, F3 (gene 2152); assay: BSK_CASM3C_TissueFactor: BioMAP Diversity Plus: CASM3C Assay for Tissue Factor Biomarker Activity (AID 2283052); settings: primary human coronary artery smooth muscle cells; actives raise or lower the signal;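 note: cell surface tissue factor protein level read by ELISA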
[12] = read-out: Urokinase-type plasminogen activator receptor (uPAR), PLAUR (gene 5329); assay: BSK_CASM3C_uPAR: BioMAP Diversity Plus: CASM3C Assay for Urokinase-type plasminogen activator receptor (uPAR) Biomarker Activity (AID 2283054); settings: primary human coronary artery smooth muscle cells; actives raise or lower the signal;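 note: cell-surface uPAR protein level quantified by ELISA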
[13] = read-out: Vascular cell adhesion molecule 1 (VCAM1), VCAM1 (gene 7412); assay: BSK_CASM3C_VCAM1: BioMAP Diversity Plus: CASM3C Assay for Vascular cell adhesion molecule 1 (VCAM1) Biomarker Activity (AID 2283055); settings: primary human coronary artery smooth muscle cells; actives raise or lower the signal;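 note: VCAM-1 protein level quantified by ELISA on the cells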
[14] = read-out: Collagen III, COL3A1 (gene 1281); assay: BSK_hDFCGF_CollagenIII: BioMAP Diversity Plus: hDFCGF Assay for Collagen III Biomarker Activity (AID 2283056); settings: primary human foreskin fibroblasts; actives raise or lower the signal
Outline: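 Human foreskin fibroblast primary cultures sampled 24 h after dosing; Collagen III quantified by ELISA. Signal fitted bidirectionally against DMSO baseline.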

[15] = read-out: Epidermal growth factor receptor (EGFR), EGFR (gene 1956); assay: BSK_hDFCGF_EGFR: BioMAP Diversity Plus: hDFCGF Assay for Epidermal growth factor receptor (EGFR) Biomarker Activity (AID 2283057); settings: primary human foreskin fibroblasts; actives raise or lower the signal
Outline: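 Primary human foreskin fibroblasts (hDFCGF system), sampled 24 h after dosing; EGFR quantified by ELISA. Bidirectional fit relative to DMSO baseline; SRB total-protein staining in parallel cultures for cytotoxicity.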

[16] = read-out: Interleukin-8 (IL8), CXCL8 (gene 3576); assay: BSK_hDFCGF_IL8: BioMAP Diversity Plus: hDFCGF Assay for Interleukin-8 (IL8) Biomarker Activity (AID 2283058); settings: primary human foreskin fibroblasts; actives raise or lower the signal
Outline: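 Primary human foreskin fibroblasts (hDFCGF system) dosed with chemical; IL-8 measured by ELISA 24 hours later. Bidirectional curve fitting relative to DMSO baseline; cytotoxicity tracked in parallel cultures by SRB total protein staining.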

[17] = BSK_hDFCGF_Proliferation: Cell Proliferation Assessment in the BioMAP Diversity Plus: hDFCGF Assay (AID 2283059); settings: primary human foreskin fibroblasts;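 note: curves fitted for both rise and fall of signal versus DMSO baseline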
Outline: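 Sub-confluent human foreskin fibroblast cultures receive test chemical […]. Relative cell number is quantified by sulforhodamine B staining (0.1%, after 10% TCA fixation) at 560 nm, with bidirectional fitting referenced to DMSO.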

[18] = read-out: Macrophage colony-stimulating factor (MCSF), CSF1 (gene 1435); assay: BSK_hDFCGF_MCSF: BioMAP Diversity Plus: hDFCGF Assay for Macrophage colony-stimulating factor (MCSF) Biomarker Activity (AID 2283060); settings: primary human foreskin fibroblasts; actives raise or lower the signal
Outline: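 Human foreskin fibroblast primary cultures; M-CSF measured by ELISA 24 hours after chemical dosing. Bidirectional fitting relative to DMSO, with overt cytotoxicity tracked by parallel SRB total-protein staining (0.1% SRB, 10% TCA fixation, 560 nm).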

[19] = BSK_hDFCGF_SRB: Viability Assessment in the BioMAP Diversity Plus: hDFCGF Assay (AID 2283061); settings: primary human foreskin fibroblasts;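 note: cells exposed to compound for 24 h before the read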
Outline: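 Human foreskin fibroblasts in 96-well plates were treated 24 h. Total protein was measured by 0.1% SRB staining after 10% TCA fixation, read at 560 nm. Data were fitted bidirectionally against DMSO.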

Measured: AC50

Cc1ccc(-c2c(Cl)nc(C#N)n2S(=O)(=O)N(C)C)cc1
active: [14] 13.9 µM | [17] 17 µM | [18] 14.3 µM | [19] 14.5 µM
inactive: [1] | [2] | [3] | [4] | [5] | [6] | [7] | [8] | [9] | [10] | [11] | [12] | [13] | [15] | [16]

N#CC(CCc1ccc(Cl)cc1)(Cn1cncn1)c1ccccc1 (stereo unspecified)
active: [17] 1.78 µM
inactive: [1] | [2] | [3] | [4] | [5] | [6] | [7] | [8] | [9] | [10] | [11] | [12] | [13] | [14] | [15] | [16] | [18] | [19]

Fc1ccc(Oc2ccnc3cc(Cl)cc(Cl)c23)cc1
active: [5] 30.6 µM | [6] 24.4 µM | [9] 23.7 µM | [10] 18.6 µM | [14] 12.1 µM | [17] 11.7 µM | [18] 16.4 µM | [19] 15.3 µM
inactive: [1] | [2] | [3] | [4] | [7] | [8] | [11] | [12] | [13] | [15] | [16]

CNC(=O)ON=CC(C)(C)SC
active: [8] 1.35 µM | [12] 148 nM
inactive: [1] | [2] | [3] | [4] | [5] | [6] | [7] | [9] | [10] | [11] | [13] | [14] | [15] | [16] | [17] | [18] | [19]
